Of roughly 7,900 targets only a part is listed; those with a hit were picked by preference. About 0.6% of all pairs of compound and target were hits. A number with no mark means an inactive call.

Sequence of UniProt P36969 (P36969 whole entry, looked up): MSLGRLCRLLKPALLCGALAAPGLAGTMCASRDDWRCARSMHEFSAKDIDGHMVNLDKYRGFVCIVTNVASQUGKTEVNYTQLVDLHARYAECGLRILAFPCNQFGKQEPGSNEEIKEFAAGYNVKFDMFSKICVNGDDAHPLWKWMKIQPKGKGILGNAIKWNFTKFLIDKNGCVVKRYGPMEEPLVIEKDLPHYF
Sequence of UniProt O00458 (O00458 whole entry, looked up): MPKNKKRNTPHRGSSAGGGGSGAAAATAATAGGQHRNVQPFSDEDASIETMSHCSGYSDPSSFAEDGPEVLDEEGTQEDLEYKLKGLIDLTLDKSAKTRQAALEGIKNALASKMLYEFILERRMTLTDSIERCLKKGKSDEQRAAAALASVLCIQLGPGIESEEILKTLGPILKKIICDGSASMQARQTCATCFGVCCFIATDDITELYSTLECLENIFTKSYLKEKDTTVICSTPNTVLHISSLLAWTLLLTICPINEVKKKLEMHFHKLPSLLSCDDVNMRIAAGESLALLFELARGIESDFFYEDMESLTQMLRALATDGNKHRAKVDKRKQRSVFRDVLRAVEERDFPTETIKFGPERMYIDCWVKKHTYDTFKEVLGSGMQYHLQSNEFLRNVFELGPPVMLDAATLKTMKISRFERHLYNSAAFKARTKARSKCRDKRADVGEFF
Sequence of UniProt P62879 (P62879 whole entry, looked up): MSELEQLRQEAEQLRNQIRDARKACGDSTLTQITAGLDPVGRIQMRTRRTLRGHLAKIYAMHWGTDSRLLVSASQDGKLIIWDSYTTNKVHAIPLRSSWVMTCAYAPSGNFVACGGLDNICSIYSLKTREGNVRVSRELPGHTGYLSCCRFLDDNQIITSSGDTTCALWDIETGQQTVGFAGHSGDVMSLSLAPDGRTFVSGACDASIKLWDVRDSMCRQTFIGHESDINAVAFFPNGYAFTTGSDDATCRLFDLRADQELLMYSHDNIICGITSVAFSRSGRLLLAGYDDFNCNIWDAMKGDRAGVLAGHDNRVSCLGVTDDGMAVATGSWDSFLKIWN
Sequence of UniProt P06865 (P06865 whole entry, looked up): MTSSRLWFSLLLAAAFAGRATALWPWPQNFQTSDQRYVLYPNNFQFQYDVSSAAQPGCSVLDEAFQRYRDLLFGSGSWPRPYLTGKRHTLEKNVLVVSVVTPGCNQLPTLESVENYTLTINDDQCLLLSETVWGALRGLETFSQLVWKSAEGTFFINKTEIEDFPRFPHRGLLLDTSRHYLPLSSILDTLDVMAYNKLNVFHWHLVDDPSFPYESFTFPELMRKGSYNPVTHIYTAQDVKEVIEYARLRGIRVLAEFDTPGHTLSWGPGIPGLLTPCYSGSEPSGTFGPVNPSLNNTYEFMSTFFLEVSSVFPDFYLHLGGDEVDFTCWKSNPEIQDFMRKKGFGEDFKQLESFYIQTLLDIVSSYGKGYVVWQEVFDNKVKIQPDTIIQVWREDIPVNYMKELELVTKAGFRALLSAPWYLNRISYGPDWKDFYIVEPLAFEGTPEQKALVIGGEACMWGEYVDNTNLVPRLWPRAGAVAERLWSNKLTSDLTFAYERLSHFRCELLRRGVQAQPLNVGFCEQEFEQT
Sequence of UniProt P29083 (P29083 whole entry, looked up): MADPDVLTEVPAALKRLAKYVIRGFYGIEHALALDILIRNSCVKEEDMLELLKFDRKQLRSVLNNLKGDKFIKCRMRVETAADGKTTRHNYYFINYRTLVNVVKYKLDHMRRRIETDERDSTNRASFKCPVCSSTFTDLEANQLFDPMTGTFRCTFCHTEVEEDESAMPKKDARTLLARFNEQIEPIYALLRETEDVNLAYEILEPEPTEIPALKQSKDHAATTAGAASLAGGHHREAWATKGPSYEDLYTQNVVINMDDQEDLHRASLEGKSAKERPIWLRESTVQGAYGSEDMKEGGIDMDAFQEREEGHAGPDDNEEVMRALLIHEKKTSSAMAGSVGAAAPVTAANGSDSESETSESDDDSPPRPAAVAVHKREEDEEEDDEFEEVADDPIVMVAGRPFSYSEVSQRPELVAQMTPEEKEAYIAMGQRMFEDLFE
Sequence of UniProt O15347 (O15347 whole entry, looked up): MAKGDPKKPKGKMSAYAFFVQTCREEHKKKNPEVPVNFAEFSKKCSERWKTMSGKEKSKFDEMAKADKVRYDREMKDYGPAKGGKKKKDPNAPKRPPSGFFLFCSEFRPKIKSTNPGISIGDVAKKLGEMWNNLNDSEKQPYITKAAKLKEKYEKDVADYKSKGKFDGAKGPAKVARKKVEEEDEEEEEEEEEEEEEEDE
Sequence of UniProt P23327 (P23327 whole entry, looked up): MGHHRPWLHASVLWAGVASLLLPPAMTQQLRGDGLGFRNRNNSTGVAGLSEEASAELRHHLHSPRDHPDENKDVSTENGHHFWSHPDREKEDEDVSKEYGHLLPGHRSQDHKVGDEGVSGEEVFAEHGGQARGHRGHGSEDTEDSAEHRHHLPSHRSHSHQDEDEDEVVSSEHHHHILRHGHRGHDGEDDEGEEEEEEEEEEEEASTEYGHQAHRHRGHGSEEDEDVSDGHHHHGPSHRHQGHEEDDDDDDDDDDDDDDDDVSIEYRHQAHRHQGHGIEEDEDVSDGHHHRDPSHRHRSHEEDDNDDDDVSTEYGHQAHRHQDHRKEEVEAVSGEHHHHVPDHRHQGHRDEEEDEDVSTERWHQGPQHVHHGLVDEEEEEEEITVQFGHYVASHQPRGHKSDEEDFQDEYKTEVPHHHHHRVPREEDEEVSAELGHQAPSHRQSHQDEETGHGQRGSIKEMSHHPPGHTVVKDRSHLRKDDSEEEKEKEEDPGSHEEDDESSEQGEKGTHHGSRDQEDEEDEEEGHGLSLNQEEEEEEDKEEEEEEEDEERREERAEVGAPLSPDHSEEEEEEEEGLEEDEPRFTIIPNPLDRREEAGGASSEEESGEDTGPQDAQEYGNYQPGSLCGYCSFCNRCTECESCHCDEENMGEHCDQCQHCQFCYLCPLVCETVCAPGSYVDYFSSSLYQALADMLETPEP
Sequence of UniProt Q7Z4H3 (Q7Z4H3 whole entry, looked up): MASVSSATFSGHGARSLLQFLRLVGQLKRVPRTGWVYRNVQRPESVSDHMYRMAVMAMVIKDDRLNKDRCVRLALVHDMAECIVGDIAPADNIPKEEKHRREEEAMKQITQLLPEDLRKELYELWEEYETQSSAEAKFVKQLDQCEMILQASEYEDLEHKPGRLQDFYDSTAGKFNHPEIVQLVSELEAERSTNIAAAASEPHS
Sequence of UniProt P31943 (P31943 whole entry, looked up): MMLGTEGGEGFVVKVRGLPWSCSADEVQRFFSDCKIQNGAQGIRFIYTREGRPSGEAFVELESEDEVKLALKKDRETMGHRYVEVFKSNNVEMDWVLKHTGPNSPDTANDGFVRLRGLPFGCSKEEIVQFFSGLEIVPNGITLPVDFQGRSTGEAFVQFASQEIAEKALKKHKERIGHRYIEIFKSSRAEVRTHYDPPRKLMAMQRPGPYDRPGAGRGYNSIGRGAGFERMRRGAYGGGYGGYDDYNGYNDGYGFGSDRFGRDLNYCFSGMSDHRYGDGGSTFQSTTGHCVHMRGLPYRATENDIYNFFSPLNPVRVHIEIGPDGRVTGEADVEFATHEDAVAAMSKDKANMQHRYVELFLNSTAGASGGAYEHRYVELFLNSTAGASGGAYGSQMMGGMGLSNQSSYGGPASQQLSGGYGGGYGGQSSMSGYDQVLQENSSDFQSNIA
Sequence of UniProt P04035 (P04035 whole entry, looked up): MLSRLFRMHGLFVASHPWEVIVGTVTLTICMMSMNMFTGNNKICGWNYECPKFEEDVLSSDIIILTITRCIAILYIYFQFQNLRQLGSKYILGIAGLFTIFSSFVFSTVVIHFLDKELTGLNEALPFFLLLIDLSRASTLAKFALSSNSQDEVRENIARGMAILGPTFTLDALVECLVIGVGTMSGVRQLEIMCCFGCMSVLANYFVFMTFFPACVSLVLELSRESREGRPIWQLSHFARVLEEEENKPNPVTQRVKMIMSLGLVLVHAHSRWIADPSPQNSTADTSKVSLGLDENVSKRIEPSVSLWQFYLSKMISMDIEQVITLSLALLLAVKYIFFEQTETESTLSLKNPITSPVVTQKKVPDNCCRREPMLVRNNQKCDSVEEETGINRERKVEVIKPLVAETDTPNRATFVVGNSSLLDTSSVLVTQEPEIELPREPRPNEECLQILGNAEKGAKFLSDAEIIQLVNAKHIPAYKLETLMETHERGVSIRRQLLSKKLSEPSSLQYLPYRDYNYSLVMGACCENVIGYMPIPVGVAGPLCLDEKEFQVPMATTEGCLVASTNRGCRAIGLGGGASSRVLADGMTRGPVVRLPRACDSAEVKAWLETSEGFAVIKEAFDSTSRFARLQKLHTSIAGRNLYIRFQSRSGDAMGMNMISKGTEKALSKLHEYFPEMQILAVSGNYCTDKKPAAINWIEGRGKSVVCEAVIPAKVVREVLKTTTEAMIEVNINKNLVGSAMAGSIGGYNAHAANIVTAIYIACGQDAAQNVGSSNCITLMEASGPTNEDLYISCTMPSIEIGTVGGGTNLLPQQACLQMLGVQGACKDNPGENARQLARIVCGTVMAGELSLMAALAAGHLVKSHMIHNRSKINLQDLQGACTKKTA
Sequence of UniProt O60725 (O60725 whole entry, looked up): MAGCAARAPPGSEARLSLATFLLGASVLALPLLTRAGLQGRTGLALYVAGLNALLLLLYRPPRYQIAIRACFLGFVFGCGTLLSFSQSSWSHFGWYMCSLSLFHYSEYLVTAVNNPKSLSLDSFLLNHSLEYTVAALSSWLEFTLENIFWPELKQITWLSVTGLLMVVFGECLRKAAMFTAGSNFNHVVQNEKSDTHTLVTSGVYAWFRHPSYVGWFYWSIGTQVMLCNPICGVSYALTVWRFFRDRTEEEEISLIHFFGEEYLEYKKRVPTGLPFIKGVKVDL
Sequence of UniProt P09105 (P09105 whole entry, looked up): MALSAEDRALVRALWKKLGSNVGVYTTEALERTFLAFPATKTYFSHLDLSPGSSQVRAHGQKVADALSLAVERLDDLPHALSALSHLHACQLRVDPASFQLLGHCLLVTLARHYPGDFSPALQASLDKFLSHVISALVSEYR

Compound in the test: CC(=O)c1cnc2ccc(-c3cc(Cl)c(O)c(Cl)c3)nc2c1N[C@H]1CC[C@H](CN(C)C)CC1
As to the kind of experiment: log2 fold change, soluble protein after heating vs DMSO (PISA); higher = thermal stabilisation; K562 cells, 10 uM, 30 min; active = over 0.2 and 3.5 SD of the protein, either way, in both replicates (recomputed). The method, boiled down:
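K562 cells at 2×10^6 cells/mL were treated for 30 min with 10 μM compound, and aliquots were heated for 3 min over 48°C-58°C before pooling. Extraction used PBS with 0.5% NP-40 at 4°C, and soluble protein was the supernatant after 21,000xg for 90 min, measured by TMTpro 16plex LC-MS/MS with channel sums equalised. Thermal stability values, relative to control samples and from duplicates, are log2 fold changes.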
Turning to GNB2 (UniProt P62879), the log2 fold change is -0.013. On to GTF2B (UniProt Q00403), for which the log2 fold change was -0.023. Under GTF2E1 (UniProt P29083) stands -0.051; under GPX4 (UniProt P36969), -0.005; under HMGB3 (UniProt O15347), 0.083. For the target GAPVD1 isoform 6 (UniProt Q14C86), the log2 fold change is 0.005. FNTB (UniProt P49356): the log2 fold change was -0.028. On to FKBP4 (UniProt Q02790), for which the log2 fold change was -0.006.

For IFRD1 (UniProt O00458), the log2 fold change is 0.203.

Regarding IFT80 isoform 3 (UniProt Q9P2H3), the log2 fold change was -0.073.

On to IFI30 (UniProt P13284), for which the log2 fold change is 0.088.

For GALNT1 (UniProt Q10472), the log2 fold change was -0.002. Under FUBP3 (UniProt Q96I24) stands -0.054. Under ICMT (UniProt O60725) stands 0.248; under GCC2 (UniProt Q8IWJ2), 0.105; under HIC2 (UniProt Q96JB3), 0.024. Under HRC (UniProt P23327) stands 0.041; under HSD17B12 (UniProt Q53GQ0), -0.127.

Consider HMGCR isoform 3 (UniProt P04035), for which the log2 fold change was 0.022. Under GOLPH3 (UniProt Q9H4A6) stands -0.023; under GEMIN5 (UniProt Q8TEQ6), -0.155; under FUCA2 (UniProt Q9BTY2), -0.056. Under HNRNPH1 (UniProt P31943) stands -0.176; under GNPAT (UniProt O15228), -0.017. Under GOPC (UniProt Q9HD26) stands 0.03. For HPCAL1 (UniProt P37235), the log2 fold change is 0.028. Turning to GTF2A2 (UniProt P52657), the log2 fold change was -0.002.

Take GSK3A (UniProt P49840): the log2 fold change was 0.303 (active). Take HBQ1 (UniProt P09105): the log2 fold change was 0.01. Under HOOK3 (UniProt Q86VS8) stands -0.018; under HEXA (UniProt P06865), 0.018; under GGA2 (UniProt Q9UJY4), -0.006. Under HNRNPC isoform 2 (UniProt P07910) stands -0.365; under H2AFX (UniProt P16104), 0.044. As to HDDC2 (UniProt Q7Z4H3), the log2 fold change was 0.052.

The record behind these values is the supplement of paper PMC10849652.
